Our source for the Potency values is PubChem BioAssay AID504465 (National Center for Advancing Translational Sciences (NCATS), 2011).

About 210 (10%) of roughly 2,100 compounds were called active. Not shown: some 53% with an inconclusive outcome. The call rests on the fitted dose curve; in most records, active means well fitted inhibition curve with a large enough effect; inconclusive means small, poorly fitted or top-dose-only effect, or effect the other way; inactive means no such curve, though single readings can be large or run the other way. Some of the results follow. Entries that show only a call come without a potency.
Potency means the concentration at half of the fitted maximal effect.

The assay can be described thus: IN Cell qHTS Assay for Inhibitors of the mTORC1 Signaling Pathway in MEF (Tsc2-/-, p53-/-) Cells: Sytravon. Further: nearly all actives have a fitted effect of over 60% in size. The settings on record: phospho-rpS6 immunofluorescence, 24 h; series mostly up to 38.3 µM. An outline of the steps:
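Tsc2-/-, p53-/- MEFs (empty-vector) treated with compound 24 h at 37 degree Celsius, then fixed and stained for phospho-rpS6 Ser235/236 (Alexa-488) plus Hoechst. Reported as % positive cells, thresholds set against 7.5 nM rapamycin and DMSO wells.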
Background: In qHTS, concentration-response curves come from the screen itself.
For `CCC(C)NC(=O)CCCn1c(=O)c2cccn2c2ccccc21` (stereo not drawn), the Potency entry is “inactive”.

Consider `Cc1ccc(CNC(=O)CCCCCn2c(=O)c3sccc3n(CC(=O)Nc3ccc(C)c(F)c3)c2=O)cc1`, for which the Potency entry was “inactive”. In the case of `Cc1ccc(NC(=O)C2CCCN(S(=O)(=O)c3ccc4c(c3)CCCC(=O)N4)C2)cc1Cl` (stereo not drawn) it was “inactive”. `Cc1ccccc1CSCCNC(=O)C1CCN(S(=O)(=O)Cc2ccccc2)CC1`: the Potency entry was “inactive”. Consider `Cc1cccc(NS(=O)(=O)c2ccc3[nH]c4c(c3c2)CCCCCC4)c1`, for which the Potency entry is “inactive”.

With `COc1ccc(-c2nnc(SCc3cc(=O)c4cc(C)cc(C)c4[nH]3)n2C)cc1`, the Potency is 18.5 µM (active).

For `O=C(CSCc1ccc(F)cc1)N1CCc2c([nH]c3ccccc23)C1c1ccc(Cl)cc1` (stereo not drawn), the Potency entry is “inactive”.

Turning to `Cc1cccc(C(=O)Nc2c(C(=O)NCc3ccc(Cl)cc3)sc3nc(C)cc(C)c23)c1`, the Potency entry was “inactive”.

Consider `CC(CNC(=O)c1ccc2nc(CCc3ccccc3)oc2c1)c1ccccc1` (stereo not drawn), for which the Potency result was “inactive”. For `CCCCCC(=O)Nc1ccc(NC(=O)c2cc3ccccc3o2)c(OC)c1`, the Potency is 18.5 µM (active).

Turning to `Cc1ccc(S(=O)(=O)c2nc(-c3cccs3)oc2SCC(=O)Nc2cc(C)cc(C)c2)cc1`, the Potency is 16.5 µM (active).

For `Cc1cccc(Cn2c(CNC(=O)c3ccccc3)nc3ccccc32)c1`, the Potency result was “inactive”.

Regarding `Cc1ccc(NC(=O)c2nc(S(=O)(=O)Cc3cccc(C)c3)ncc2Cl)cc1`, the Potency was 6.56 µM (active). For the compound `CCCCC(=O)Nc1nnc(S(=O)(=O)N2CCCCCC2)s1`, the Potency entry is “inactive”. As to `CCCN1C(=O)C(O)(CC(=O)c2ccc(C(C)C)cc2)c2ccccc21` (stereo not drawn), the Potency result was “inactive”.

In the case of `Fc1ccc(Nc2nc(Nc3ccc(F)cc3)nc(N3CCOCC3)n2)cc1`, the Potency is 0.521 µM (active). With `COc1ccccc1Nc1c2c(nc3ccc(NC(=O)c4cccc(OC)c4OC)cc13)CCCC2`, the Potency was 5.85 µM (active). As for `COc1ccc(-n2c(SCCC(C)C)nc3sc4c(c3c2=O)CC(C(C)C)OC4)cc1` (stereo not drawn), the Potency result is “inactive”. For `Cc1ccc(Nc2cc(C)nc3nc(Cc4ccc(Cl)cc4)nn23)cc1`, the Potency result was “inactive”. As to `CC1=Nc2cc(C(=O)NC3CCCC3)ccc2Sc2ccc(Br)cc21`, the Potency result was “inactive”. With `COc1ccc(Cl)cc1NC(=O)c1c(NCc2cccs2)sc2c1CCC(C)C2` (stereo not drawn), the Potency entry was “inactive”.

As for `Clc1cccc(-n2ncc3c(NC4CCCCC4)ncnc32)c1`, the Potency result was “inactive”. With `CC1=C(C(=O)Nc2ccc(Cl)cc2)C(c2ccccc2)n2ncc(C(=O)Nc3ccccc3)c2N1` (stereo not drawn), the Potency entry was “inactive”. Take `CC1CCN(S(=O)(=O)c2ccc3nc(Nc4cccc(F)c4)ccc3c2)CC1`: the Potency entry is “inactive”. Turning to `CC1CCN(S(=O)(=O)c2ccc3nc(Nc4cccc(C(F)(F)F)c4)ccc3c2)CC1`, the Potency result is “inactive”. `CCOc1ccc(N2C(=O)c3[nH]nc(-c4ccc(OC)cc4)c3C2c2cccs2)cc1` (stereo not drawn): the Potency result is “inactive”. The same measure for `COc1ccc(NC(=O)Cn2c(=O)n(CCCC(=O)NCc3ccccc3OC)c(=O)c3ccccc32)cc1Cl`: “inactive”; for `CCN(CC)CCCNC(=O)c1nn(C)c2c1CSc1ccccc1-2`: “inactive”; for `COc1cc2nc(Nc3ccc(C)c(C)c3)nc(N)c2cc1OC`: 4.14 µM (active). Turning to `COC(=O)c1sccc1S(=O)(=O)N(CC(=O)Nc1ccc(C)cc1)c1ccccc1`, the Potency entry is “inactive”. As for `O=C(CCn1cnc2onc(-c3ccc(F)cc3)c2c1=O)Nc1ccc(F)c(Cl)c1`, the Potency result was “inactive”. Take `COc1ccc(OC)c(NC(=O)Cn2c(=O)n(Cc3ccccc3)c(=O)c3ccccc32)c1`: the Potency entry is “inactive”. For `CSc1ccc(CCNC(=O)CCn2c(=O)c3cccn3c3ccc(F)cc32)cc1`, the Potency entry was “inactive”. In the case of `CC(C)(C)c1ccc(C2NC(=O)c3n[nH]c(-c4cccs4)c32)cc1` (stereo not drawn) it was “inactive”; in that of `CCOC(=O)c1cc(S(=O)(=O)NCc2ccc(C)cc2)[nH]n1`, “inactive”. As for `COc1ccc(/C=C/C(=O)Nc2ccc3nc4c(c(Nc5ccccc5OC)c3c2)CCCC4)cc1`, the Potency was 2.07 µM (active). With `COC(=O)c1sc2cccc(F)c2c1S(=O)(=O)N1CCN(c2cccc(OC)c2)CC1`, the Potency entry was “inactive”. For the compound `COC(=O)c1scc(-c2ccc(C)cc2)c1S(=O)(=O)Nc1cc(Cl)ccc1C`, the Potency entry is “inactive”. On to `CCc1cccc(NC(=O)c2oc3ccc4c(c3c2C)C(=O)CC(C)(C)O4)c1`, for which the Potency result was “inactive”. In the case of `COc1ccc(Nc2c3c(nc4ccc(NC(=O)/C=C/c5cc(OC)c(OC)c(OC)c5)cc24)CCCC3)cc1OC` it was 1.47 µM (active); in that of `CS(=O)(=O)c1ncc(Cl)c(C(=O)N(Cc2ccc(Cl)cc2)Cc2ccco2)n1`, 2.33 µM (active); in that of `CC1=C(C(=O)Nc2ccccc2)C(c2cccnc2)n2nc(SCc3ccccc3F)nc2N1` (stereo not drawn), “inactive”. The same measure for `CCOc1ccc(-n2nc(CO)c(C(=O)NCc3cccs3)n2)cc1`: “inactive”; for `CCN1CCc2c(sc(NC(=O)c3ccc(S(=O)(=O)N4CCCC(C)C4)cc3)c2C(=O)OC)C1` (stereo not drawn): “inactive”. For `Cc1c(Cl)cccc1NC(=O)c1ccc2c(c1)nnn2C1CCCC1`, the Potency result is “inactive”.

`COc1cccc(CNC(=O)C2Cc3cc(S(=O)(=O)N4CCCCCC4)ccc3N2C(C)=O)c1` (stereo not drawn): the Potency result was “inactive”. `CCOc1ccc(NC(=O)Cn2ccn(-c3ccc(F)c(F)c3)c(=O)c2=O)cc1`: the Potency entry is “inactive”. In the case of `CSc1ccc(CCNS(=O)(=O)c2cc(-c3cc(C)no3)ccc2C)cc1`, the Potency result is “inactive”. On to `CCOC(=O)c1sc2ccccc2c1S(=O)(=O)Nc1ccc(CC)cc1`, for which the Potency entry is “inactive”. With `CCCS(=O)(=O)c1ncc(Cl)c(C(=O)N2CCN(c3ccc(OC)cc3)CC2)n1`, the Potency entry is “inactive”. With `CC(=O)N1c2ccc(S(=O)(=O)NCC3CCC(C(=O)Nc4cccc(F)c4)CC3)cc2CC1C` (stereo not drawn), the Potency result is “inactive”. With `Cc1ccc(-c2noc(CCCC(=O)NCc3ccco3)n2)cc1`, the Potency result was “inactive”.

`Cc1ccc(C)c(Cn2c(=O)n(CCCCCC(=O)NCc3ccc4c(c3)OCO4)c(=O)c3sccc32)c1`: the Potency result is “inactive”. As to `COc1ccccc1CNC(=O)c1ccc2c(c1)CCN2S(=O)(=O)c1ccccc1`, the Potency entry was “inactive”.

Consider `CCCN(CCC)CCCNC(=O)C1CCN(c2nc3ccc(CC)cc3s2)CC1`, for which the Potency is 6.56 µM (active). Regarding `CC1=C(C(=O)OCC2CCCCC2)C(c2ccc(Cl)cc2)CC(=O)N1` (stereo not drawn), the Potency result is “inactive”. Take `Cc1ccc(N=C2NC(=O)CC(C(=O)Nc3cc(C(F)(F)F)ccc3Cl)S2)cc1` (stereo not drawn): the Potency entry is “inactive”.

`Cc1cccc(C(CC(=O)NCC2(c3ccccc3)CCCC2)c2ccccc2)c1O` (stereo not drawn): the Potency entry was “inactive”.
